The supplement of paper PMC10849652
The full data set covers some 7,900 targets. This sample favours those with a hit. About 0.6% of all pairs of compound and target were hits.

compound: C1=CC=C(C=C1)C2=NC(=C(N2)C3=CC=NC=C3)C4=CC(=C(C=C4)Cl)O; experiment: log2 fold change, soluble protein after heating vs DMSO (PISA); higher = thermal stabilisation; K562 cells, 10 uM, 30 min; active = over 0.2 and 3.5 SD of the protein, either way, in both replicates (recomputed)
In short: (§1)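 Values are thermal stability changes relative to control samples and are taken from duplicates. They are stated as log2 fold changes. Before quantification by TMTpro 16plex LC-MS/MS with equalised channel sums, K562 cells at 2×10^6 cells/mL were treated with 10 μM compound for 30 min, heated in aliquots for 3 min across 48°C-58°C, pooled, extracted in PBS with 0.5% NP-40 at 4°C, and centrifuged at 21,000xg for 90 min to give the soluble supernatant.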

Chain of UniProt P46019 (P46019 whole entry, looked up): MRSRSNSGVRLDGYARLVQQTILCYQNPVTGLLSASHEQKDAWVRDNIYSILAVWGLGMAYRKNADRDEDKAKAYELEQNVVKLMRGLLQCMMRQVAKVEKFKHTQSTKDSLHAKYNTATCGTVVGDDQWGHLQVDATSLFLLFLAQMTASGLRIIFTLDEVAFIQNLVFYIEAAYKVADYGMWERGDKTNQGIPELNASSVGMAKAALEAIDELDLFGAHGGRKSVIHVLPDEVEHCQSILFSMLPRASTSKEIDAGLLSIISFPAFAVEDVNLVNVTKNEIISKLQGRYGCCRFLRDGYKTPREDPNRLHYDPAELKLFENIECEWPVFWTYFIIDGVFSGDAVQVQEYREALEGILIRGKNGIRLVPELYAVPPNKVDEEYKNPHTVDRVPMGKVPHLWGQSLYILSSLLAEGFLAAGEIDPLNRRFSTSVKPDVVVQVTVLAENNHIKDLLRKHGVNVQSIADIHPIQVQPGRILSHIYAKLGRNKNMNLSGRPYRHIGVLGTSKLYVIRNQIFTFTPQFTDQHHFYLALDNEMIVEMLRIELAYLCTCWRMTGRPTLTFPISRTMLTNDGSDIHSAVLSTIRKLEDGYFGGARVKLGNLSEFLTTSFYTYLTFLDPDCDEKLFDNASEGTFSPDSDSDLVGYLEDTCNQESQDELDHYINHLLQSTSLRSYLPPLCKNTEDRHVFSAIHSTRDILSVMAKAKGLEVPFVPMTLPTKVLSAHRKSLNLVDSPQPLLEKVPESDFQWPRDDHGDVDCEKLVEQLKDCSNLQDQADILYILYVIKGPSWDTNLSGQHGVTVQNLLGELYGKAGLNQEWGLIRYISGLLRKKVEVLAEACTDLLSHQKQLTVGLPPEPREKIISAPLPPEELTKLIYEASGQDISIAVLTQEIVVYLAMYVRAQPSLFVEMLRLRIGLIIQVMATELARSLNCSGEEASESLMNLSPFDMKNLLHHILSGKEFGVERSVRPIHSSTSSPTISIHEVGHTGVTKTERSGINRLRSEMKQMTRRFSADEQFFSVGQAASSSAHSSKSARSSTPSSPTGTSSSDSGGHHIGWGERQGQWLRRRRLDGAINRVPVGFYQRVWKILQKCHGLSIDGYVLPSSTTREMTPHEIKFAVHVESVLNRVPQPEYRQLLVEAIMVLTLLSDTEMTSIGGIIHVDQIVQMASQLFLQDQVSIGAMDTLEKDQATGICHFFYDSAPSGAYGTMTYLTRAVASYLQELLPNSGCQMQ
Chain of UniProt P28070 (P28070 whole entry, looked up): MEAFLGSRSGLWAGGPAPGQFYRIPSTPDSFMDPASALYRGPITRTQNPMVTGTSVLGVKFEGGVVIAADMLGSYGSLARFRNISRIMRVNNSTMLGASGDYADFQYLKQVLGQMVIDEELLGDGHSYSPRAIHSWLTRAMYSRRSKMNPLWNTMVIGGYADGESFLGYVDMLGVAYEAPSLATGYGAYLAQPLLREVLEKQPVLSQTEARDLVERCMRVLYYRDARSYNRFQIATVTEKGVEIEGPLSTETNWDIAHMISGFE
Chain of UniProt O60256 (O60256 whole entry, looked up): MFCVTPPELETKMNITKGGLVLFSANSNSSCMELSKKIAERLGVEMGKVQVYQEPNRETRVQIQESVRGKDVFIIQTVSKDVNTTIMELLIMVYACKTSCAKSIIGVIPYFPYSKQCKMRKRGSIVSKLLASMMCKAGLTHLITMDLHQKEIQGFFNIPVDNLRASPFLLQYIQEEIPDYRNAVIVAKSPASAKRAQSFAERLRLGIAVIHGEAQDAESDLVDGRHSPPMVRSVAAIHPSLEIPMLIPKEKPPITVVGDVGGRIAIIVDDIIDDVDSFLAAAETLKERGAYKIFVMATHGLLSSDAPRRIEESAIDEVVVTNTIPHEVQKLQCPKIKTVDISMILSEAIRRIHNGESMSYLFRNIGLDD
Chain of UniProt Q9UHX1 (Q9UHX1 whole entry, looked up): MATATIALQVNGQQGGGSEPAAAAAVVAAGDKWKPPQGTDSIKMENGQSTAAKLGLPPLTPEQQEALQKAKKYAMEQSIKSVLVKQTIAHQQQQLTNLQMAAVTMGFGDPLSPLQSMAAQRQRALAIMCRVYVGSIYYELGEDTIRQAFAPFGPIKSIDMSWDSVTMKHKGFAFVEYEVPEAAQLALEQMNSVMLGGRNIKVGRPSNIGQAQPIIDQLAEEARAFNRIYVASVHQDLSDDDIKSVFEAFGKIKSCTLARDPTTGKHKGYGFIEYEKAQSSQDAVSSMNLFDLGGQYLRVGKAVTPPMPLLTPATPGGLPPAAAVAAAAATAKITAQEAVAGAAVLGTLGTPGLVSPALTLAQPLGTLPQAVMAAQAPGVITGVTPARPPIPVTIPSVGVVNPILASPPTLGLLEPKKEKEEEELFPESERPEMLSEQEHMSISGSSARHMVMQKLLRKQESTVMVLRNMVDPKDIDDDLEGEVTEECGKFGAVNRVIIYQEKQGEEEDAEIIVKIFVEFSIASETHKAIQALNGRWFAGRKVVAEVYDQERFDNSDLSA
Chain of UniProt Q6WKZ4 (Q6WKZ4 whole entry, looked up): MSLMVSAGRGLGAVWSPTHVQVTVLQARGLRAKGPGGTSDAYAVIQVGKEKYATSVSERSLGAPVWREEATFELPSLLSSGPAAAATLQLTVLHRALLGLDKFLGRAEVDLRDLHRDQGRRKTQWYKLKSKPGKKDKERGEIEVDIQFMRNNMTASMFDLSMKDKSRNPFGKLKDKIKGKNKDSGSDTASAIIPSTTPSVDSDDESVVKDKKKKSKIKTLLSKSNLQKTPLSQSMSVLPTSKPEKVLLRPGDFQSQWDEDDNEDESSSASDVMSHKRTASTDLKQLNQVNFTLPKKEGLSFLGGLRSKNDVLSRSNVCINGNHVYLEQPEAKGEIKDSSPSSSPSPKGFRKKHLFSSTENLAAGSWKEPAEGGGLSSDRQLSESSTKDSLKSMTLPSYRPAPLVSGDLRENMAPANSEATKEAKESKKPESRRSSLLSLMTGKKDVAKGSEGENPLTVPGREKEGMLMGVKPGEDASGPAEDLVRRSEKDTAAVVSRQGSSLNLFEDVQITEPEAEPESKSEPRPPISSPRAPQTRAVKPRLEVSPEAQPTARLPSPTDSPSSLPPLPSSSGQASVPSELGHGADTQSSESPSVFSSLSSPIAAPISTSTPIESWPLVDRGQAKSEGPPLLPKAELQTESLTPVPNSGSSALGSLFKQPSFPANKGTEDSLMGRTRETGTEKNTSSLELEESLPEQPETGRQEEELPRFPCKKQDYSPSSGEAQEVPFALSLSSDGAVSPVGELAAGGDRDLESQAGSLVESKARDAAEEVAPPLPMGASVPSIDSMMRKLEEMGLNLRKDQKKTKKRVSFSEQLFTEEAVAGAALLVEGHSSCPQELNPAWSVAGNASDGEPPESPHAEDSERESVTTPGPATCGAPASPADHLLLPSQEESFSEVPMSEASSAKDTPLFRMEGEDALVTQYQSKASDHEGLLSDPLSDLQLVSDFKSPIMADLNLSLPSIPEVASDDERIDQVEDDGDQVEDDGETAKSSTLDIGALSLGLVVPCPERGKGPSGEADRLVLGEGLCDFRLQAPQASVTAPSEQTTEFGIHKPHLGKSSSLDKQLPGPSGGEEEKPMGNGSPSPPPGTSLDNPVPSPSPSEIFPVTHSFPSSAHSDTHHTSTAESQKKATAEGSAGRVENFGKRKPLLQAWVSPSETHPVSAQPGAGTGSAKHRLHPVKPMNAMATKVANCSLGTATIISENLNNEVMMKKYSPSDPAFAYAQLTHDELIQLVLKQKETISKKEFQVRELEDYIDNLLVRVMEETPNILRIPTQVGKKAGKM
Chain of UniProt Q9H300 (Q9H300 whole entry, looked up): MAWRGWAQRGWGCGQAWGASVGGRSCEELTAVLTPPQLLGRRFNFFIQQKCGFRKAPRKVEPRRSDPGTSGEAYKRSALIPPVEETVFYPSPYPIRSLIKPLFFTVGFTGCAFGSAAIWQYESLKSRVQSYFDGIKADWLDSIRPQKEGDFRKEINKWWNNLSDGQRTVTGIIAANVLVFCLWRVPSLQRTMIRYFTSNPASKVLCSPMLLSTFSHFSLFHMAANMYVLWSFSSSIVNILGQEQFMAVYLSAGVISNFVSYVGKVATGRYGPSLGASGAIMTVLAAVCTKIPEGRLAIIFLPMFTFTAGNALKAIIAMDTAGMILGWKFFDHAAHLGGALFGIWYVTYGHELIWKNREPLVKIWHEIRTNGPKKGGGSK
Chain of UniProt O43242 (O43242 whole entry, looked up): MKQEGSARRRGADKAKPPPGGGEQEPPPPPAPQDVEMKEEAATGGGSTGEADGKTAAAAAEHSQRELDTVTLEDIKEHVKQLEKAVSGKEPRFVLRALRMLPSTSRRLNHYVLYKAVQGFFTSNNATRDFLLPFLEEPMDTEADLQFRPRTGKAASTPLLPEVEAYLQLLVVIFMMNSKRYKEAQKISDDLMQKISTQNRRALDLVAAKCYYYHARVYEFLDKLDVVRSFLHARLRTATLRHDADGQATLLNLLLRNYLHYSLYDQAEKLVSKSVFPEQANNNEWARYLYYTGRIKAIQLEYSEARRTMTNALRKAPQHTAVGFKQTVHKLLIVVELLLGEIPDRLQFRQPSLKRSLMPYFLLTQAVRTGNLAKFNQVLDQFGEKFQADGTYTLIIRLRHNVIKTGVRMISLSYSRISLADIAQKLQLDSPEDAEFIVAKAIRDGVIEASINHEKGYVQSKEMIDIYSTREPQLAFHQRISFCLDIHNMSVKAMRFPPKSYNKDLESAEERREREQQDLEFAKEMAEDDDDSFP
Chain of UniProt Q92968 (Q92968 whole entry, looked up): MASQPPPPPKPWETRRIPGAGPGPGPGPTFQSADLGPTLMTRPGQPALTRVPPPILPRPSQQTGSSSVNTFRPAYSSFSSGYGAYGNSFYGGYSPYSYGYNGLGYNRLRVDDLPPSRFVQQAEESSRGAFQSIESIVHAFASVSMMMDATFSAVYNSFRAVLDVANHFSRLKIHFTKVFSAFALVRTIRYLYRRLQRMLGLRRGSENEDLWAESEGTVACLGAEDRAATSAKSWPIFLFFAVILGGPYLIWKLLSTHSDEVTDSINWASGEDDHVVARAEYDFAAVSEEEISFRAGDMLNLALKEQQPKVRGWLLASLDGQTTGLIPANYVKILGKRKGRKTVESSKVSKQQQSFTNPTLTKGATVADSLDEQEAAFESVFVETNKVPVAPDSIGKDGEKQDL

log2 fold change, inactive:
PSMD3 (UniProt O43242) 0.008, PARL (UniProt Q9H300) 0.026, PEX13 (UniProt Q92968) -0.01, PURA (UniProt Q00577) -0.137, PSMB4 (UniProt P28070) -0.028, PIK3CB (UniProt P42338) 0.032, PPP2R5C isoform 4 (UniProt Q13362) -0.029, PUF60 (UniProt Q9UHX1) 0.013, PRKACA (UniProt P17612) 0.087, PRPSAP2 (UniProt O60256) -0.006, PHKA2 (UniProt P46019) -0.028, PTPN12 (UniProt Q05209) -0.021, RAB11FIP1 (UniProt Q6WKZ4) 0.031

compound: C1=CC=C2C(=C1)C3=NNC4=CC=CC(=C43)C2=O; experiment: as above
In short: as §1

log2 fold change, inactive:
PHF5A (UniProt Q7RTV0) -0.05, PRKAR2A (UniProt P13861) -0.004, PRUNE1 (UniProt Q86TP1) 0.045, POMP (UniProt Q9Y244) 0.003, PPT2 isoform 3 (UniProt Q9UMR5) 0.039, PIP4P1 isoform 2 (UniProt Q86T03) 0.035, POLD1 (UniProt P28340) -0.058, PGGT1B (UniProt P53609) -0.036, PPP1R14A (UniProt Q96A00) 0.004, PRMT3 (UniProt O60678) -0.003, PEX11B (UniProt O96011) -0.012, PCYT1A (UniProt P49585) -0.033, PISD (UniProt Q9UG56) 0.058, PSMD5 (UniProt Q16401) -0.012, PRPF40A (UniProt O75400) -0.135, PDIK1L (UniProt Q8N165) 0.197, PMPCA (UniProt Q10713) 0.065, PDCD2L (UniProt Q9BRP1) -0.001, PSMC6 (UniProt P62333) 0.014, PRKAB1 (UniProt Q9Y478) 0.026, PDSS2 (UniProt Q86YH6) -0.006, POLA1 (UniProt P09884) 0.021, PGM3 isoform 4 (UniProt O95394) 0.064, PSMD3 (UniProt O43242) 0.033, PARL (UniProt Q9H300) -0.012, PEX13 (UniProt Q92968) 0.005, PURA (UniProt Q00577) -0.051, PSMB4 (UniProt P28070) 0.001, PIK3CB (UniProt P42338) 0.014, PPP2R5C isoform 4 (UniProt Q13362) -0.015, PUF60 (UniProt Q9UHX1) 0.02, PRKACA (UniProt P17612) -0.025, PRPSAP2 (UniProt O60256) 0.029, PHKA2 (UniProt P46019) -0.026, PTPN12 (UniProt Q05209) -0.036, RAB11FIP1 (UniProt Q6WKZ4) 0.009

compound: C1CCN(C1)C(=O)NC2=CC=CC(=C2)NC3=NC=C(C(=N3)NCCC4=CN=CN4)Br; experiment: as above
In short: as §1

log2 fold change, inactive:
PHF5A (UniProt Q7RTV0) -0.02, PRKAR2A (UniProt P13861) -0.177, PRUNE1 (UniProt Q86TP1) -0.079, POMP (UniProt Q9Y244) 0.061, PPT2 isoform 3 (UniProt Q9UMR5) -0.012, PIP4P1 isoform 2 (UniProt Q86T03) -0.028, POLD1 (UniProt P28340) -0.02, PGGT1B (UniProt P53609) 0.054, PPP1R14A (UniProt Q96A00) 0.016, PRMT3 (UniProt O60678) -0.01, PEX11B (UniProt O96011) -0.097, PCYT1A (UniProt P49585) -0.043, PISD (UniProt Q9UG56) 0.009, PSMD5 (UniProt Q16401) 0.014, PRPF40A (UniProt O75400) -0.129, PDIK1L (UniProt Q8N165) 0.023, PMPCA (UniProt Q10713) -0.026, PDCD2L (UniProt Q9BRP1) -0.071, PSMC6 (UniProt P62333) 0.034, PRKAB1 (UniProt Q9Y478) -0.076, PDSS2 (UniProt Q86YH6) 0.061, POLA1 (UniProt P09884) 0.006, PGM3 isoform 4 (UniProt O95394) -0.005, PSMD3 (UniProt O43242) -0.012, PARL (UniProt Q9H300) 0.015, PEX13 (UniProt Q92968) 0.038, PURA (UniProt Q00577) 0.179, PSMB4 (UniProt P28070) 0.008, PIK3CB (UniProt P42338) -0.016, PPP2R5C isoform 4 (UniProt Q13362) 0, PUF60 (UniProt Q9UHX1) -0.072, PRKACA (UniProt P17612) -0.142, PRPSAP2 (UniProt O60256) -0.02, PHKA2 (UniProt P46019) 0.004, PTPN12 (UniProt Q05209) -0.039, RAB11FIP1 (UniProt Q6WKZ4) -0.049
